Assay results taken from article PMC4336329 (PLoS ONE, 2015).
In all, about 310,000 compounds went through this assay and about 14,000 (4.5%) showed an effect of 50% or more. The effect is printed as a negative number. This is one part of a sample in which strong results are shown more often than they occur.

Each compound was assayed against human ether-à-go-go-related gene (hERG) potassium channel (human, UniProt Q12809) (assay: primary screen, population patch clamp on CHO cells stably expressing hERG; higher = less effect of the substance).
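Also: peak tail current of the secondary pulse compared with the same well before compound.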

Chain of human ether-à-go-go-related gene (hERG) potassium channel (Q12809 whole entry, looked up): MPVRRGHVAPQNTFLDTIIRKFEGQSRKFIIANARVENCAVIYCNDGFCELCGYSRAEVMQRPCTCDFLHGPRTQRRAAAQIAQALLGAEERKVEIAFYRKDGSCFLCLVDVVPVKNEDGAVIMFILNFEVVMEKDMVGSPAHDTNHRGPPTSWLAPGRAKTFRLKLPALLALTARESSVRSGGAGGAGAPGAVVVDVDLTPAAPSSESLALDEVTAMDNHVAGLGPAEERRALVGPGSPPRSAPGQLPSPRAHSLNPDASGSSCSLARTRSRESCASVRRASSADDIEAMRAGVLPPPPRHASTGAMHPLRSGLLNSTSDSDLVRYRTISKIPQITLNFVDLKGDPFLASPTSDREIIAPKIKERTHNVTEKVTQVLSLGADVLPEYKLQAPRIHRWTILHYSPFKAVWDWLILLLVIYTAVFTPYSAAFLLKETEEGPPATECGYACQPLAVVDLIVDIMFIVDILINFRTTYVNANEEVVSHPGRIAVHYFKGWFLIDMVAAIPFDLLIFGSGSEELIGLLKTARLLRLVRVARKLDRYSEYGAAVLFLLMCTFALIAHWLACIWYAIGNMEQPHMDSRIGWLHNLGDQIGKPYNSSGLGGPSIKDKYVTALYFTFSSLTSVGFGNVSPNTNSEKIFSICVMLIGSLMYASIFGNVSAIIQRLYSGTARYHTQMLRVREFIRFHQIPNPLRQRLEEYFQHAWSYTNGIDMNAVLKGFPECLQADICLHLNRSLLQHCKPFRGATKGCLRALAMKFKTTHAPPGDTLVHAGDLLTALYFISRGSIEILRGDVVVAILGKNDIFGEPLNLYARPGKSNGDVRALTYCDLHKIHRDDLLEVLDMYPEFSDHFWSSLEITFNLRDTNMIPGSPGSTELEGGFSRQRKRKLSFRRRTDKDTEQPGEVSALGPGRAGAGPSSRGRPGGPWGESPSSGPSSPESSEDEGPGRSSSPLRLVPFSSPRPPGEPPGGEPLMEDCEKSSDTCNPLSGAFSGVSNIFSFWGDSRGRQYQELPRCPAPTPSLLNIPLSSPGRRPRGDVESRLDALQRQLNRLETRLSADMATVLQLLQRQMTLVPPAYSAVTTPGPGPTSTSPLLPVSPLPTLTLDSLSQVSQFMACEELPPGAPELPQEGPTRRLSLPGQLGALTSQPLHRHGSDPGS

Point of comparison: `NNC(=O)c1sccc1OCc1ccc(Cl)cc1Cl`, “hERG current change (%, negative = inhibition) at 10uM” value -18.5%. Against it:
- Cc1ccc(NC(=O)COC(=O)c2ccc3c(c2)OCCO3)cc1S(=O)(=O)N1CCOCC1 — higher, 6.16%
- O=C(CN1C(=O)NC2(CCc3ccccc32)C1=O)NCc1ccccc1Cl (stereo not shown) — higher, 7.01%
- Nc1c(C(=O)NCC2CCCO2)c2nc3ccccc3nc2n1-c1ccccc1 (stereo not shown) — higher, 2.35%
- CCc1ccccc1NC(=O)C1CCCN1S(=O)(=O)c1ccc(-c2ccc(=O)[nH]n2)s1 (stereo not shown) — lower, -54.7%
- Cc1cccc(C)c1NC(=O)C1CCCN1S(=O)(=O)c1ccccc1 (stereo not shown) — higher, 4.4%
- Cc1cccc(C)c1NC(=O)C1CCCN1S(=O)(=O)c1ccc(-c2ccc(=O)[nH]n2)s1 (stereo not shown) — lower, -68.2%
- Cc1ccc(NC(=O)C2CCCN2S(=O)(=O)c2ccc(-c3ccc(=O)[nH]n3)s2)c(C)c1 (stereo not shown) — higher, -15.4%
- CCc1ccccc1NC(=O)C1CCCN1S(=O)(=O)c1ccc2c(c1)n(C)c(=O)c(=O)n2C (stereo not shown) — higher, -3.91%
- O=C(O)C1CCCN(S(=O)(=O)c2ccc(-c3ccc(=O)[nH]n3)s2)C1 (stereo not shown) — higher, 16.5%
- CCc1nnc(NC(=O)C2CCCN2S(=O)(=O)c2ccccc2)s1 (stereo not shown) — higher, 14.8%
- Cc1ccc(Cl)cc1NC(=O)C1CCCN1S(=O)(=O)c1ccc(-c2ccc(=O)[nH]n2)s1 (stereo not shown) — lower, -65.4%
- O=C(Nc1ccc(F)cc1F)C1CCCN1S(=O)(=O)c1ccc(-c2ccc(=O)[nH]n2)s1 (stereo not shown) — lower, -33.5%
- COc1cccc(N2CCN(c3nc(-c4ccccc4C)cc(=O)[nH]3)CC2)c1 — higher, 3.88%
- c1cc2c(cc1C1=NNC(=NC3CC3)SC1)OCCO2 — higher, 16.8%
- Cc1cc(C(=O)NNC(=O)c2sccc2C)c(C)o1 — higher, 7.27%
- O=S(=O)(c1ccc(F)cc1)N1CCN(c2ccccc2)CC1 — higher, -6.53%
- CCN(C(=O)CCS(=O)(=O)c1cc2c(cc1Cl)NC(=O)CO2)c1ccccc1 — lower, -21.8%
- CCN(Cc1ccccc1)C(=O)CCS(=O)(=O)c1cc2c(cc1Cl)NC(=O)CO2 — lower, -50.7%
- CN(Cc1ccccc1)C(=O)CCS(=O)(=O)c1cc2c(cc1Cl)NC(=O)CO2 — lower, -38.9%
- O=C1Nc2ccc(Br)cc2C12NNc1ccccc1O2 (stereo not shown) — higher, 23.9%
- Cn1c(N)c(C(=O)NCc2ccccc2Cl)sc1=S — higher, 18%
- Cc1ccccc1NC(=O)CSc1nc2ccccc2c2nc(CCn3cncc3C)nn12 — lower, -55.6%
- Cc1ccccc1NC(=O)CSc1nc2ccccc2c(=O)n1C — higher, 1.39%
- Cc1cncn1CCc1nc2c3ccccc3nc(SCC(=O)Nc3cccc(Cl)c3)n2n1 — lower, -78.4%
- Cc1cccc(NC(=O)CSc2nc3ccccc3c3nc(CCc4c(C)n[nH]c4C)nn23)c1 — higher, -9.44%
- Cc1ccc(NC(=O)CSc2nc3ccccc3c3nc(CCc4c(C)n[nH]c4C)nn23)cc1F — higher, -11.7%
- Cc1ccc(NC(=O)CSc2nc3ccccc3c3nc(CCn4cncc4C)nn23)c(C)c1 — higher, 2.77%
- CCCCOC(=O)c1sc2nc(N3CCOCC3)c3c(c2c1N)CC(C)(C)OC3 — higher, 9.29%
- CCOC(=O)C1CCN(C(=O)c2ccc3c(c2)OCO3)CC1 — higher, -5.29%
- Cl.Clc1c(OCCCn2ccnc2)ccc2ccccc12 — lower, -31.9%
- COCCN1C(=O)/C(=C/c2ccc(OCc3ccc(C(=O)O)cc3)c(OC)c2)SC1=Nc1ccccc1 — higher, 7.58%
- C=CCNC(=O)/C=C/c1cccs1 — higher, 16.4%
- COC(=O)c1ccc(NC(=O)COC(=O)C2CCC2)cc1 — higher, 4.03%
- Cc1ccc(NC(=S)N(CCN(C)C)Cc2cc3cccc(C)c3[nH]c2=O)cc1 — lower, -55.6%
- CCN(CC)CCN(Cc1cc2cc(C)ccc2[nH]c1=O)C(=S)Nc1ccccc1 — lower, -50.6%
- Cc1ccc(NC(=S)N(CCN(C)C)Cc2cc3cc(C)cc(C)c3[nH]c2=O)cc1 — higher, -7.41%
- Cc1cccc2cc(CN(CC3CCCO3)C(=S)Nc3ccccc3)c(=O)[nH]c12 (stereo not shown) — higher, 2.39%
- CCN(CC)CCN(Cc1cc2cccc(C)c2[nH]c1=O)C(=S)Nc1ccccc1 — lower, -66.2%
- Cc1cccc2cc(CN(CCN(C)C)C(=S)Nc3ccccc3)c(=O)[nH]c12 — lower, -24%
- Cc1cccc(NC(=S)N(CCN(C)C)Cc2cc3cc(C)ccc3[nH]c2=O)c1 — higher, -16.5%
- Cc1ccc(NC(=S)N(CCN(C)C)Cc2cc3cc(C)ccc3[nH]c2=O)cc1 — lower, -43.5%
- Cc1ccc(NC(=S)N(Cc2cccs2)Cc2cc3cccc(C)c3[nH]c2=O)cc1 — higher, -9.88%
- Cc1ccc(C(=O)N(CN2CCCC2=O)c2ccccc2)cc1 — higher, -1.3%
- CCN(CC(=O)NCc1ccc(Cl)cc1)CC(=O)NC1(C#N)CCCC1 — lower, -19.2%
- CC[C@H](C)Cc1cn([C@@H](CCCN=C(NC(=O)OC(C)(C)C)NC(=O)OC(C)(C)C)C(=O)NCCCCCCCCCCC(=O)N2CCN(C(=O)OC(C)(C)C)CC2)nn1 — higher, 4.2%
- CCOC(=O)c1c(NC(=O)C2=C(C)NC(=S)NC2c2ccc(CC)cc2)sc(C)c1C (stereo not shown) — higher, 7.47%
- Cc1cc(SCC(=O)NN)c2cc(Br)ccc2n1 — higher, -1.57%
- Cc1ccc(S(=O)(=O)N2CCOC2CNC(=O)C(=O)NCCc2ccccc2)cc1 (stereo not shown) — lower, -25.6%
- CCOC(=O)c1c(N)c2cc([N+](=O)[O-])cnc2n1C — higher, 17.3%
- CCOC(=O)c1cc2sccc2n1CCCN1C(=O)c2ccccc2C1=O — higher, 6.01%
- CN1CCN(C(N)=NC(=O)c2ccccc2)CC1 — higher, 6.76%
- COc1ccc(Cl)cc1S(=O)(=O)N1CCN=C1Cc1ccccc1 — lower, -18.9%
- CCc1ccc(NS(=O)(=O)c2cc3[nH]c(=O)c(=O)[nH]c3cc2C)cc1 — higher, 9.15%
- CC/C(=N\Nc1ccc([N+](=O)[O-])cc1[N+](=O)[O-])c1ccc(O)cc1 — higher, 21.7%
- O=[N+]([O-])c1cccnc1S(=O)(=O)c1ccccc1 — higher, 15.9%
- Cc1ccc(S(=O)(=O)c2ncccc2N)cc1 — higher, 12.4%
- Cc1ccc(S(=O)(=O)c2ncccc2[N+](=O)[O-])cc1 — lower, -64%
- Cc1noc(C)c1C(=O)Nc1ccccc1C(=O)NCCc1ccccc1 — higher, 8.93%
- Cc1nn(-c2ccccc2)c(C)c1C(=O)OCC(=O)N1CC(=O)Nc2ccccc21 — higher, 1.89%
- CC1(OC(=O)C2CCCC2)C(=O)C=C2C=C(c3ccsc3)N(CCCCO)C=C2C1=O (stereo not shown) — higher, 1.16%
- C=CCN1C=C2C(=O)C(C)(OC(=O)C3CCCC3)C(=O)C=C2C=C1c1ccsc1 (stereo not shown) — lower, -19.4%
- CC1(OC(=O)C2CCCC2)C(=O)C=C2C=C(c3ccsc3)N(Cc3ccc4c(c3)OCO4)C=C2C1=O (stereo not shown) — lower, -79.6%
- CC1(OC(=O)C2CCCC2)C(=O)C=C2C=C(c3ccsc3)N(Cc3ccccc3)C=C2C1=O (stereo not shown) — lower, -52.5%
- CC1(OC(=O)C2CCCC2)C(=O)C=C2C=C(c3ccsc3)N(CC3CC3)C=C2C1=O (stereo not shown) — higher, -11.8%
- COc1ccc(CN2C=C3C(=O)C(C)(OC(=O)C4CCCC4)C(=O)C=C3C=C2c2ccsc2)cc1 (stereo not shown) — lower, -64.4%
- CC1(OC(=O)C2CCCC2)C(=O)C=C2C=C(c3ccsc3)N(C3CCCCC3)C=C2C1=O (stereo not shown) — higher, -15.8%
- COCCN1C=C2C(=O)C(C)(OC(=O)C3CCCC3)C(=O)C=C2C=C1c1ccsc1 (stereo not shown) — higher, -6.22%
- CC(C)CN1C=C2C(=O)C(C)(OC(=O)C3CCCC3)C(=O)C=C2C=C1c1ccsc1 (stereo not shown) — higher, -0.438%
- CC1(OC(=O)C2CCCC2)C(=O)C=C2C=C(c3ccsc3)N(C3CC3)C=C2C1=O (stereo not shown) — higher, 16.5%
- CC1(OC(=O)C2CCCC2)C(=O)C=C2C=C(c3ccsc3)N(C3CCCC3)C=C2C1=O (stereo not shown) — lower, -64.7%
- CC1(OC(=O)C2CCCC2)C(=O)C=C2C=C(c3ccsc3)N(Cc3ccco3)C=C2C1=O (stereo not shown) — lower, -23.2%
- COC(=O)c1ccc(COC(=O)CNC(=O)CNC(=O)c2ccc(OC)cc2)cc1 — higher, -6.8%
- CN(C(=O)CN1C(=O)C2C3CC(C(Br)C3Br)C2C1=O)C1CCCCC1 (stereo not shown) — higher, -8.93%
- CCOC(=O)Cn1c(S(=O)(=O)Cc2ccc(F)cc2)nc(-c2ccccc2)c1-c1ccccc1 — higher, -7.15%
- CCCCCCSc1cc(C)nc2ncnn12 — lower, -42.9%
- CCc1cccc(CC)c1-n1c(-c2cccnc2)n[nH]c1=S — higher, 18.1%
- O=C(c1cc(Br)ccc1OC(F)F)N1CCN2CCCC2C1 (stereo not shown) — higher, -4.15%
- CCOC(=O)CSc1nnc(-c2ccccc2NC(=O)c2ccccc2)o1 — higher, 12.2%
- CC(C)Nc1oc(-c2cccc3ccccc23)nc1C#N — higher, 2.18%
- O=C(NC(=S)NCCO)c1sc2ccccc2c1Cl — higher, -0.142%
- Cl.NCCc1ccc(OCc2ccccc2)c(OCc2ccccc2)c1 — lower, -22.1%
